# Records with an inconclusive call do not appear. Entries that show only a call come without a potency. Activity calls are given as the source filed them. Calls follow the shape of the dose curve; as a rule, active = well fitted curve in the direction sought with a large enough effect; inconclusive = small, poorly fitted or top-dose-only effect, or another doubt; inactive = no such curve, though single readings can be large; an effect the other way counts as inactive or inconclusive.
# Target: ATP-dependent 6-phosphofructokinase (Trypanosoma brucei brucei) (UniProt O15648)
# Assay: qHTS Assay to Find Inhibitors of T. brucei phosphofructokinase: hit validation (AID 492961);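 also: luminescence reports ADP formed as PFK phosphorylates fructose-6-phosphate with ATP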
# Settings: T. brucei PFK, ADP-Glo luminescence; series mostly up to 51.4 µM
# Method in brief: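 Reaction: 0.1 M triethanolamine pH 8.0, 5 mM MgCl2, F6P 0.5 mM, ATP 0.1 mM, PFK 1.25 nM, 45 min RT. Read-out: ADP-Glo luminescence. Analysis: concentration-response fits, classed by r2 and efficacy.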
# Sequence of ATP-dependent 6-phosphofructokinase (Trypanosoma brucei brucei) (O15648 whole entry, looked up): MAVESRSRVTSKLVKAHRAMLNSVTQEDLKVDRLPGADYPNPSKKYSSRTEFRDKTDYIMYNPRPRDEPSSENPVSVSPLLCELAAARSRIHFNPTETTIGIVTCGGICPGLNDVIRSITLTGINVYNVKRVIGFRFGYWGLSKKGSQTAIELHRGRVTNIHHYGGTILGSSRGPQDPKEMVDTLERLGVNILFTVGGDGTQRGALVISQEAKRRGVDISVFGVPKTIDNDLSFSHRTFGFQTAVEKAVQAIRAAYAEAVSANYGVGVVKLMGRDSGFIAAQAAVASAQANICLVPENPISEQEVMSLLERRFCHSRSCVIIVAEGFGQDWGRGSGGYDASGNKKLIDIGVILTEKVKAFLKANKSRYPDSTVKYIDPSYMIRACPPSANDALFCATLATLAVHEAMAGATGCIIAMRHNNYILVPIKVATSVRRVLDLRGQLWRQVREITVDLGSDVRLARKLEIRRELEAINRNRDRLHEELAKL
row,SMILES,outcome
1,CCCCCCCCCCCCCCCC[n+]1ccccc1,inactive
2,Nc1ccc2cc3ccc(N)cc3nc2c1,inactive
3,O=C(Nc1ccc(Cl)cc1)Nc1ccc(Cl)c(Cl)c1,inactive
4,CCCCCCCCCCCCCC[N+](C)(C)C,inactive
5,Nc1c2ccccc2nc2ccccc12,inactive
6,O=[N+]([O-])c1ccc(O)c2ncccc12,inactive
7,CC(NCCC(c1ccccc1)c1ccccc1)c1ccccc1 (configuration not stated),inactive
8,O=S(=O)(O)c1ccc2nc(-c3ccccc3)[nH]c2c1,inactive
9,CN1CCC(Nc2ncc3ncnc(Nc4ccc(F)c(Cl)c4)c3n2)CC1,inactive
10,Nc1ncnc2nc[nH]c12,inactive

# System: not listed separately
# Assay: Validation screen for small molecules that induce genotoxicity in human embryonic kidney (HEK293T) cells expressing luciferase-tagged ELG1 (AID 493106)
# Settings: luminescence; series mostly up to 46.1 µM
# Method in brief: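 In this validation screen, increased ELG1-luciferase signal flags compounds causing genetic stress. HEK293T reporter cells are treated 16 hr (37 °C, 5% CO2), developed with ONE-Glo for 30 min at room temperature, and imaged on a CCD-based reader.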
row,SMILES,outcome
1,CCN(CC)CCNC(=O)c1ccc(NS(C)(=O)=O)cc1,inactive
2,Cc1nn(-c2ccccc2)c(C)c1/C=N/N1CCN(Cc2ccccc2)CC1,inactive
3,CC(C)N(CCC(=O)c1ccc2ccccc2c1)Cc1ccccc1,inactive
4,CN(C)c1cc2c(Nc3ccc4c(cnn4Cc4ccccc4)c3)ncnc2cn1,inactive
5,Nc1ncnc2n[nH]c(Nc3ccc(F)cc3)c12,inactive
6,O=[N+]([O-])c1ccc(-c2nc(-c3ccc(F)cc3)c(-c3ccncc3)[nH]2)cc1,inactive
7,COC(=O)C1=CO[C@@H](O)[C@@H]2C(CO)=CC[C@H]12,inactive
8,N[C@@H](Cn1ccc(=O)c(O)c1)C(=O)O,inactive
9,O=C1NC(c2cccc([N+](=O)[O-])c2)=CCN1c1ccccc1O,inactive
10,Brc1ccc([C@H]2CN3CCSC3=N2)cc1,inactive
11,COc1cccc2c1[C@@H]1CN(CCCCn3c(=O)[nH]c4c(sc5ncc(-c6ccccc6)nc54)c3=O)C[C@@H]1CO2,inactive
12,Clc1ccc2c(c1)N=C(N1CCNCC1)c1ccccc1N2,inactive
13,C[N+](C)(C)CCO,inactive
14,COc1ccccc1N1CCN(CCN2C(=O)CC3(CCCC3)CC2=O)CC1,inactive
15,Cn1cnc2c(NCc3ccccc3)nc(NCCO)nc21,inactive
16,NC(N)=NCCCCN=C(N)N,inactive

# Target: ATPase family AAA domain-containing protein 5 (Homo sapiens) (UniProt Q96QE3)
# Assay: Validation screen for small molecules that inhibit ELG1-dependent DNA repair in human embryonic kidney (HEK293T) cells expressing luciferase-tagged ELG1 (AID 493107); also: nearly all actives have a fitted effect of over 70% in size; also: potency is read from the fitted curve at half-maximal effect
# Settings: HEK293T ELG1-luciferase level, luminescence, 5-fluorouridine co-treatment, 16 h; series mostly up to 46.1 µM
# Method in brief: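 Compounds reducing 5-fluorouridine-driven ELG1-luciferase signal in HEK293T cells were scored; exposure lasted 16 hr at 37 °C with luminescence detected via ONE-Glo.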
# Sequence of ATPase family AAA domain-containing protein 5 (Homo sapiens) (Q96QE3 whole entry, looked up, the tested form may be a part): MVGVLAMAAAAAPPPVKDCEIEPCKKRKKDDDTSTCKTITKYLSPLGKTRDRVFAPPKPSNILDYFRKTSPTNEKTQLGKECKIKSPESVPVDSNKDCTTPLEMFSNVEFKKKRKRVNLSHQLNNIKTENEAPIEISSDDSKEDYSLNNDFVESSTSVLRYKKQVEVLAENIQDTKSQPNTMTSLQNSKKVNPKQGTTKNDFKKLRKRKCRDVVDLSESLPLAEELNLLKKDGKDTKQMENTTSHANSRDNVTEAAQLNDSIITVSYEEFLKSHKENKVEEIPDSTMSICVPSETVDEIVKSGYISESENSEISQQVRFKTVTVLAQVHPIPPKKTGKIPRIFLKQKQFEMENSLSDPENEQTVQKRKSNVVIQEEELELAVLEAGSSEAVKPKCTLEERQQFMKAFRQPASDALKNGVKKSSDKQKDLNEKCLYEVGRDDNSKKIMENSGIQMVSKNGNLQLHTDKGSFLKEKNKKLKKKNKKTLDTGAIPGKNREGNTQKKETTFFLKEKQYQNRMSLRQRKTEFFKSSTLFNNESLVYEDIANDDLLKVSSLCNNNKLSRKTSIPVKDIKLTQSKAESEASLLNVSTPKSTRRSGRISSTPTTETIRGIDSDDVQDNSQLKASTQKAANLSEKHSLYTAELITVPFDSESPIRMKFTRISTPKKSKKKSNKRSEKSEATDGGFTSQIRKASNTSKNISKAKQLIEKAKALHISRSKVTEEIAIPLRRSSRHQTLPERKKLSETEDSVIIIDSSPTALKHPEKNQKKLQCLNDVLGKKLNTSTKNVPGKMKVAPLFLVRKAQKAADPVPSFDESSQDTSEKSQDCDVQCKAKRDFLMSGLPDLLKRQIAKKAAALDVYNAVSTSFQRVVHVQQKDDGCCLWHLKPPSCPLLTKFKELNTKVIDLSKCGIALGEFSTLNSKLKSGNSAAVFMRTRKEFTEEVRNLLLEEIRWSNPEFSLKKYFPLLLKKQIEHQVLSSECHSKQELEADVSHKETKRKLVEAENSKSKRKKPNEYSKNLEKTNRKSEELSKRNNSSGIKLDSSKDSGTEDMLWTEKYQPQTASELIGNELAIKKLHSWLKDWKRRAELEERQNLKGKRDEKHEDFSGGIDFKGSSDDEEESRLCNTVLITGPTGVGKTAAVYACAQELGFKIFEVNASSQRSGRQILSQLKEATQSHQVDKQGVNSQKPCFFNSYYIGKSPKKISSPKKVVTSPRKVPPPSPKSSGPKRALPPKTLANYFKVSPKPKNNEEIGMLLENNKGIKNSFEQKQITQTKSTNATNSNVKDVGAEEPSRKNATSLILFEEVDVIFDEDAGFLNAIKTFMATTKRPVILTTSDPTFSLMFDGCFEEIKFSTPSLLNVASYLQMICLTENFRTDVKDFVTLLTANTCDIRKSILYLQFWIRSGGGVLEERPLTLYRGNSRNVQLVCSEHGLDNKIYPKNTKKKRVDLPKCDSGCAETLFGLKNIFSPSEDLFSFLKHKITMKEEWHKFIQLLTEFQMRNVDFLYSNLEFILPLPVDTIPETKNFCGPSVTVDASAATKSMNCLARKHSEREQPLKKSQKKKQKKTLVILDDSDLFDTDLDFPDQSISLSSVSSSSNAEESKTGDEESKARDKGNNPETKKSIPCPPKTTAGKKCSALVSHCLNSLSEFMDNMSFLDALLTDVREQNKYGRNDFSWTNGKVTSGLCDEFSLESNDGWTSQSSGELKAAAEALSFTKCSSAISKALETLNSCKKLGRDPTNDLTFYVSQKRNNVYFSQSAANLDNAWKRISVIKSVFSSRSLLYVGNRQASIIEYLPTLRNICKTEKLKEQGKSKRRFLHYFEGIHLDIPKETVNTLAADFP
row,SMILES,Potency
1,CCN(CC)CCNC(=O)c1ccc(NS(C)(=O)=O)cc1,inactive
2,COC(=O)C1=CO[C@@H](O)[C@@H]2C(CO)=CC[C@H]12,inactive
3,N[C@@H](Cn1ccc(=O)c(O)c1)C(=O)O,inactive
4,O=C1NC(c2cccc([N+](=O)[O-])c2)=CCN1c1ccccc1O,inactive
5,Brc1ccc([C@H]2CN3CCSC3=N2)cc1,inactive
6,COc1cccc2c1[C@@H]1CN(CCCCn3c(=O)[nH]c4c(sc5ncc(-c6ccccc6)nc54)c3=O)C[C@@H]1CO2,23.1 µM (active)
7,Clc1ccc2c(c1)N=C(N1CCNCC1)c1ccccc1N2,inactive
8,C[N+](C)(C)CCO,inactive
9,COc1ccccc1N1CCN(CCN2C(=O)CC3(CCCC3)CC2=O)CC1,inactive
10,Cn1cnc2c(NCc3ccccc3)nc(NCCO)nc21,inactive
11,NC(N)=NCCCCN=C(N)N,inactive

# Reference: PubChem BioAssay (NCATS)
